Hits are enriched below; roughly 18% of the tested compounds scored in any of these assays.
IL1B secr inh: blocks inflammasome-driven IL-1 beta release | activity change, % at 57.5 µM | actives 4.7% (n = 360,000) | THP-1 LPS/ATP IL-1B secretion, AlphaLISA, 16 h; active compounds read low; in the data active = activity change below about -50%; inconclusive = mostly about -30% to -49%; note: % is set by controls: 0 for no effect and ±100 for the full control effect
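THP-1 cells pretreated 1 hr with compounds (up to 57.5 uM final), then stimulated with LPS (250 ng/mL final) plus ATP (1.25 mM final); secreted IL-1B measured by AlphaLISA after 16 hr, decreased signal indicating inhibition.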
TDP1 cell noCPT: qHTS for Inhibitors of human tyrosyl-DNA phosphodiesterase 1 (TDP1): qHTS in cells in absence of CPT | DT40 Tdp1-/- hTDP1 cells, no CPT, ATP luminescence, 48 h | Potency, µM (titrated, usually from 46.2 µM), for the others: top-dose activity change, negative = growth inhibition, hits mostly inhibitors | actives 15% (n = 420,000) | AID 686978, 2013; note: potency is the fitted concentration of half-maximal effect; % is set by controls: 0 for no effect and ±100 for the full control effect; nearly all actives have a fitted effect of over 55% in size
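Seeded 400 DT40-hTDP1 cells/well (vehicle DMSO, no 20 nM CPT); pinned compounds; ≥48 hr at 37 °C; CellTiter-Glo luminescence as viability measure.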
TGFb SMAD3 inh: TGF-b pathway inhibition. HepG2 CAGA-GFP TGF-b/SMAD3 reporter, GFP fluorescence, 18 h; TGF-beta stimulated, 500 pg/mL final. Potency, µM (doses to about 46.1 µM), inactives show at the highest dose activity, negative = inhibition, usual class: inhibitors. actives 1.2% (n = 410,000). AID 588855; note: potency is the fitted concentration of half-maximal effect; % is set by controls: 0 for no effect and ±100 for the full control effect; nearly all actives have a fitted effect of over 65% in size
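HEPG2 CAGA-GFP cells (1000/well, DMEM with 1% FBS) were pre-incubated 2 h at 37 degrees C, given compound by pin tool, then stimulated with TGF-beta at 500 pg/mL final for 18 h before per-cell GFP fluorescence imaging.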
TDP1 block: inhibitors of human tyrosyl-DNA phosphodiesterase TDP1; AID 485290; Potency, µM (titrated, usually from 130 µM), without a hit: at the highest dose activity change, negative = inhibition, actives largely listed as inhibitors; actives 0.28% (n = 350,000); Q9NUW8; recombinant TDP1, AlphaScreen DNA substrate cleavage; note: potency is the fitted concentration of half-maximal effect; % is set by controls: 0 for no effect and ±100 for the full control effect; nearly all actives have a fitted effect of over 40% in size
Target sequence (Q9NUW8 whole entry, looked up): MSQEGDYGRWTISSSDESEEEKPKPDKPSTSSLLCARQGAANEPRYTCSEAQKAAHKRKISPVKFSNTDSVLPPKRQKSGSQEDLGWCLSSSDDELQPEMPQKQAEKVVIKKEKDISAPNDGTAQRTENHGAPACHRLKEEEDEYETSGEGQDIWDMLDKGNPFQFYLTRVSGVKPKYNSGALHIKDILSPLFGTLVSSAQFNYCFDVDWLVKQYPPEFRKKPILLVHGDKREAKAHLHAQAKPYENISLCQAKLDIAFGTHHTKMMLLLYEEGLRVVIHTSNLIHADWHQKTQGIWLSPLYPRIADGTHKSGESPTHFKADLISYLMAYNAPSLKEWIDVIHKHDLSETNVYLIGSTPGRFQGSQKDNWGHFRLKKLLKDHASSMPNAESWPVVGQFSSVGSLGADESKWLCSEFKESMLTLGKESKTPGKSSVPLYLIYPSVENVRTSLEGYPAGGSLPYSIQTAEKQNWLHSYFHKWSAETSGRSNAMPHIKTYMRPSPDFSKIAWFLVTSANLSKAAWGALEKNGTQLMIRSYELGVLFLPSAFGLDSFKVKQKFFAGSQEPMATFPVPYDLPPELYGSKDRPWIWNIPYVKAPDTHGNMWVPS
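Steps: enzyme plus compound, 15 min RT; add biotin/phosphotyrosine-FITC oligonucleotide (15 nM final), react 5 min; add donor/acceptor beads (10 ug/ml final), 10 min; read AlphaScreen. Tdp1 at 1 nM final.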
HepG2 tox: HepG2 cytotoxicity, counter-screen for TGF-b inhibitors; HepG2 CAGA-GFP viability, ATP luminescence, 18 h; Potency, µM (top dose mostly 46.1 µM), inactives show at the top dose activity change, negative = cytotoxicity, actives largely listed as cytotoxic; actives 0.76% (n = 410,000); AID 588856; note: potency is the fitted concentration of half-maximal effect
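CellTiter-Glo luminescence gave cytotoxicity after 18 hours at 37 degrees C. The cells were HepG2 CAGA-GFP in 1% FBS DMEM, stimulated with 500 pg/mL TGF-beta after compound addition. %Activity was normalised to no-cell wells (complete cell-killing) and DMSO (no toxicity), and curves were fitted and classified.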
TDP1 cell CPT: DT40-hTDP1 cell growth loss with CPT; Potency, µM (doses to about 46.2 µM), without a hit: top-dose activity change, negative = growth inhibition, actives largely listed as inhibitors; actives 12% (n = 420,000); chicken DT40 Tdp1-/-;hTDP1 cells + 20 nM CPT, ATP luminescence, 48 h; note: potency is the fitted concentration of half-maximal effect; % is set by controls: 0 for no effect and ±100 for the full control effect; nearly all actives have a fitted effect of over 55% in size
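Chicken DT40 Tdp1-/- cells complemented with human TDP1, 400 cells/well, exposed to compounds plus 20 nM camptothecin for at least 48 h at 37 C; viability read as ATP content by CellTiter-Glo luminescence.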
* hit, by the source's call; u = inconclusive; x = not tested or not shown; [ ] = remark or other dose. Unless noted, calls come from the whole dose curve; as a rule, active = well fitted curve in the direction sought with a large enough effect; inconclusive = small, poorly fitted or top-dose-only effect, or another doubt; inactive = no such curve, though single readings can be large; an effect the other way counts as inactive or inconclusive.

SMILES	IL1B secr inh	TDP1 cell noCPT	TGFb SMAD3 inh	TDP1 block	HepG2 tox	TDP1 cell CPT
Cc1ccc(NC(=O)c2ccc(NS(=O)(=O)/C=C/c3ccccc3)cc2)nc1	u	-15.8%	-8.5%	4.9%	-24.6%	-19.0%
COc1cc(/C=C2/C(=O)c3cccc([N+](=O)[O-])c3C2=O)c(Br)cc1O	32.5	5.17µM*	u	1.1%	-32.7%	6.51µM*
Cc1ccc(S(=O)(=O)N2C[C@@H]3CCCC[C@@H]3[C@@H](C)[C@H]2c2cn(Cc3ccccc3)c3ncccc23)cc1	-0.7	u	u	-0.7%[56.1 µM]	-5.4%	11.6µM*
C=CCNC(=S)N(C1CCCCC1)C1CCCCC1	0.0	23.1µM*	-14.8%	-0.6%	-41.6%	u
CCOC(=O)C1(CC2CC2)CCN(Cc2cn(C)c3ccccc23)CC1	-81.6*	18.4µM*	-23.7%	-2.4%	-33.6%	20.6µM*
CCOC(=O)C1CCC(CN(Cc2ccc(Cl)cc2)S(=O)(=O)c2cccc(Cl)c2C)CC1 (stereo not given)	x	18.4µM*	0.2%	-2.6%	2.2%	23.1µM*
CN1CCN(c2ccc(S(=O)(=O)N3CCCCC3)cc2NC(=O)Cc2ccc(Cl)cc2)CC1	14.9	23.1µM*	0.2%	0.6%	-2.2%	u
Cc1ccc(S(=O)(=O)N2CC=C(c3c(C)n(C)c4ccccc34)CC2)cc1	15.5	16.4µM*	-30.9%	5.8%	0.7%	u
COc1ccc(CNCc2ccc(F)cc2)c(OC)c1	-26.4	u	-11.1%	x	0.5%	-2.0%
Cc1ccccc1C1CC(=O)Oc2ccc(C(C)(C)C)cc21 (stereo not given)	x	x	x	-6.1%	x	x
COc1ccc(Cn2c(SCc3ccc(C(=O)NCc4ccccc4F)cc3)nc3cccnc32)cc1	x	u	-12.4%	-1.0%	-37.5%	u
Cc1ccccc1Nc1cc(C(=O)NCCc2ccc(Cl)cc2)c2ccccc2n1	x	u	u	4.7%	-33.9%	u
CNc1ccc(C=O)cc1I	x	-22.2%	-2.3%	x	1.7%	7.6%
CCCCNc1c(-c2ccc(F)cc2)nc2nc(C)cc(C)n12	15.8	u	x	x	x	u
COc1ccc(OC)c(NC(=O)Cn2cnc3ccc(S(=O)(=O)N4CCC(C)CC4)cc3c2=O)c1	x	u	-1.9%	8.4%	-7.2%	23.1µM*
O=S(=O)(c1ccc(Cl)cc1)c1nc(-c2cccs2)oc1N1CCCCC1	x	16.4µM*	u	1.1%	-23.4%	u
COCCCNC(=O)c1cc(-c2cccnc2)nc2ccc(S(=O)(=O)N3CCCCCC3)cc12	16.0	22.8%	1.2%	0.6%	-3.1%	-2.9%
CCCOc1ccc(-c2nonc2NC(=O)COc2ccc(C)cc2)cc1OCCC	x	-2.0%	-1.0%	3.7%	0.0%	2.0%
O=C(CNC(=O)c1ccc([N+](=O)[O-])cc1)c1ccccc1	-16.7	1.2%	11.1%	1.1%	-5.3%	0.9%
CC(C)(C)N1C(=O)[C@H]2[C@H]3[C@H](O)[C@H](O)C/C(=N/OC[C@@H](O)COCc4ccco4)[C@H]3CC[C@@H]2C1=O	x	x	x	7.9%[21 µM]	x	x
O=C(/C=C/c1ccccc1)Nc1cccnc1	-5.9	-21.7%	6.1%	x	-4.0%	-3.9%

Bioassay records from PubChem.
